# Test results taken from PubChem BioAssay (Tox21).
# Where “and” joins values, the source holds several entries; their conditions need not be identical. Identical values can stand only once. Records with an inconclusive call do not appear. A call without a number means that no potency is given here. Values without a mark were called inactive. Calls of active or inactive are those of the source. Unless noted, the call rests on the fitted dose curve; in most records, active means well fitted curve in the direction sought with a large enough effect in the repeat runs; inconclusive means weak or mixed curves; inactive means no such curve, though single readings can be large; an effect the other way counts as inactive or inconclusive.
# Experiments:
# [1] = qHTS assay to identify small molecule antagonists of the vitamin D receptor (VDR) signaling pathway - cell viability counter screen (AID 743225); further: nearly all actives have a fitted effect of over 50% in size
# How it was run: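 Cytotoxicity toward the VDR-bla HEK 293T line was scored by ATP-based CellTiter-Glo luminescence, read in the wells already used for the beta-lactamase readout after 16 h compound treatment under 3 nM 1-alpha,25-dihydroxyvitamin D3 stimulation.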
# [2] = qHTS assay to identify small molecule agonists of the NFkB signaling pathway (AID 1159509; active means well fitted curve in the direction sought with a large enough effect in the signal ratio in the repeat runs, not every such curve was filed as active; the % refers to the signal ratio; further: series mostly up to about 61 µM)
# How it was run: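 NFkB-bla ME-180 cells with a beta-lactamase reporter under an NF-kB response element were plated overnight, treated with compounds in DMSO for 5 hr at 37 C, then loaded with FRET substrate for 1.5 hr at room temperature.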
# [3] = qHTS assay to identify small molecule agonists of the NFkB signaling pathway - cell viability counter screen (AID 1159515; calls by dose curve; further: series mostly up to about 61 µM; nearly all actives have a fitted effect of over 55% in size)
# How it was run: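 NFkB-bla ME-180 cells, 2,000/well, were plated overnight at 37 C, 5% CO2, then exposed to compounds in DMSO for 5 hr. After the bla FRET read, CellTiter-Glo was added to the same wells; luminescence was read after 30 min at room temperature.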
# [4] = qHTS assay to identify small molecule agonists of the endoplasmic reticulum stress response signaling pathway (AID 1159516; active means well fitted activation curve with a large enough effect in the signal ratio in the repeat runs, not every such curve was filed as active; the % refers to the signal ratio)
# How it was run: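 CellSensor ESRE-bla HeLa cells, carrying a beta-lactamase reporter driven by the ER stress response element, were plated overnight and exposed to compounds for 5 hr at 37 C. Reporter activity was read as FRET substrate fluorescence after 2 hr at room temperature.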
# [5] = qHTS assay to identify small molecule agonists of the endoplasmic reticulum stress response signaling pathway - cell viability counter screen (AID 1159517; calls by dose curve; further: series mostly up to about 61 µM; nearly all actives have a fitted effect of over 50% in size)
# How it was run: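 Luminescence readout: CellTiter-Glo, 30 min RT, same wells as the ESRE-bla reporter read. HeLa ESRE-bla, 1,500 cells/well, o/n 37 C; cpd 5 hr 37 C/5% CO2.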
# [6] = qHTS assay to identify small molecule antagonists of the retinoid-related orphan receptor gamma (ROR-gamma) signaling pathway - cell viability counter screen (AID 1159520); further: nearly all actives have a fitted effect of over 50% in size
# How it was run: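 Tet-on ROR gamma CHO cells (1,000/well) were plated 4 hr, given compounds in DMSO for 2 hr at 37 C, then induced with 1 uM final doxycycline for 16 hr. Viability was read as ATP by CellTiter-Glo luminescence after 30 min.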
# [7] = molecular target: Nuclear receptor ROR-gamma (Homo sapiens) (UniProt P51449); assay: qHTS assay to identify small molecule antagonists of the retinoid-related orphan receptor gamma (ROR-gamma) signaling pathway (AID 1159521; further: nearly all actives have a fitted effect of over 50% in size; further: potency means the concentration at half of the fitted maximal effect)
# How it was run: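 Readout: ONE-Glo luciferase luminescence, 30 min at room temperature. System: Tet-on RORγ CHO, RORE-LUC. Sequence: compound 2 h, doxycycline 1 uM final, 16 h at 37 C.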
# [8] = qHTS assay to identify small molecule agonists of the AP-1 signaling pathway - cell viability counter screen (AID 1159525; calls by dose curve; further: nearly all actives have a fitted effect of over 55% in size)
# How it was run: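 ME-180 AP-1-bla, 2500 cells/well, Opti-MEM + 0.5% dialyzed FBS; overnight 37 °C; cpd 15-pt titration, 5 h 37 °C; CellTiter-Glo 30 min RT; luminescence read; normalised to TOAB and DMSO controls.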
# [9] = qHTS assay to identify small molecule agonists of the AP-1 signaling pathway (AID 1159526; calls by dose curve)
# [10] = qHTS assay to identify small molecule agonists of the RXR signaling pathway - cell viability counter screen (AID 1159529)
# How it was run: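 Tox21 10K compounds were tested for cytotoxicity against GeneBLAzer RXR-alpha HEK 293T cells grown in 2% charcoal-stripped FBS. Exposure lasted 16 hr at 37 C, 5% CO2; viability read by CellTiter-Glo luminescence.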
# [11] = qHTS assay to identify small molecule antagonists of the retinoid acid receptor (RAR) signaling pathway - cell viability counter screen (AID 1159551); further: nearly all actives have a fitted effect of over 35% in size
# How it was run: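 C3RL4 cells were seeded overnight at 37 C, then treated with compounds plus 1 uM (final) retinol for 6 h at 37 C. Viability was read as ATP by CellTiter-Glo luminescence after 30 min at room temperature.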
# [12] = qHTS assay to identify small molecule antagonists of the retinoic acid receptor (RAR) signaling pathway (AID 1159552; further: nearly all actives have a fitted effect of over 50% in size)
# How it was run: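 Overnight-plated C3RL4 reporter cells get compound, then retinol to 1 uM final; plates sit 6 hr at 37 C, 5% CO2. A luciferase reagent is added and light output recorded after 30 min at room temperature.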
# [13] = qHTS assay to identify small molecule agonists of the retinoic acid receptor (RAR) signaling pathway (AID 1159553); further: potency means the concentration at half of the fitted maximal effect
# How it was run: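 C3RL4 cells carrying a RARE luciferase reporter were plated overnight at 37 C, then exposed to compounds in DMSO for 6 hr at 37 C and 5% CO2. Luminescence was read 30 min after luciferase reagent addition at room temperature.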
# [14] = qHTS assay to identify small molecule antagonists of the estrogen related receptor (ERR) signaling pathway from Tox21 library - cell viability counter screen (AID 1224834); further: nearly all actives have a fitted effect of over 30% in size
# How it was run: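 ERR reporter cells were plated 6 h before compound addition, then exposed to test compounds in DMSO for 17.5 h at 37 C. Viability was read as CellTiter-Fluor fluorescence after a 30-minute incubation at 37 C.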
# [15] = molecular target: Luciferin 4-monooxygenase (Photinus pyralis) (UniProt P08659); assay: qHTS assay to identify small molecule inhibitors of firefly luciferase (AID 1224835); further: series mostly up to about 120 µM; nearly all actives have a fitted effect of over 25% in size
# How it was run: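 Quantitative HTS format; KM concentrations of both substrates. Purified P. pyralis FLuc activity quantified from luminescence images.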
# [16] = qHTS assay to identify small molecule agonists of the constitutive androstane receptor (CAR) signaling pathway - cell viability counter screen (AID 1224836); further: series mostly up to about 92 µM; nearly all actives have a fitted effect of over 45% in size
# How it was run: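 Fluorescence from CellTiter-Fluor indicates live cells after 23 h exposure. The human hepatoma line expresses hCAR and a CYP2B6-2.2kb reporter. Incubation medium contains 0.75 uM PK11195 (final).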
# [17] = qHTS assay to identify small molecule antagonists of the constitutive androstane receptor (CAR) signaling pathway - cell viability counter screen (AID 1224837); further: series mostly up to about 92 µM; nearly all actives have a fitted effect of over 45% in size
# How it was run: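 HepG2 cells stably expressing hCAR and a CYP2B6-2.2kb reporter were plated and pre-incubated 4 hr at 37 C/5% CO2, then given compounds at 15 concentrations plus 50 nM CITCO (final). After 23 hr, viability was read by CellTiter-Fluor fluorescence.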
# [18] = qHTS assay to identify small molecule agonists of the vitamin D receptor (VDR) signaling pathway - cell viability counter screen (AID 743224)
# How it was run: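 VDR-bla cells were preincubated 4 h at 37C/5% CO2, then exposed to compounds for 16 h. After the 2 h room-temperature bla FRET read, CellTiter-Glo was added to the same wells and luminescence read after 30 min.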
# [19] = molecular target: Retinoic acid receptor RXR-alpha (Homo sapiens) (UniProt P19793); assay: qHTS assay to identify small molecule agonists of the RXR signaling pathway (AID 1159527; calls by dose curve; further: nearly all actives have a fitted effect of over 35% in size)
# How it was run: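 Reporter activation is measured as beta-lactamase activity via FRET substrate cleavage (emission 460/530 nm) in HEK 293T cells expressing an RXR-alpha-driven bla construct, following 16 hr compound exposure at 37 C.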
# [20] = qHTS assay to identify small molecule antagonists of the estrogen related receptor (ERR) signaling pathway - cell viability counter screen (AID 1224818);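 further: series mostly up to about 46 µM; viability measured after 17.5 h of compound exposure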
# How it was run: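 ERR reporter cells plated 6 h at 37 C/5% CO2, then compounds in DMSO pin-transferred and incubated 17.5 h at 37 C. Viability read as CellTiter-Fluor fluorescence after 30 min at 37 C.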
# Retinoic acid receptor RXR-alpha (Homo sapiens), sequence (P19793 whole entry, looked up): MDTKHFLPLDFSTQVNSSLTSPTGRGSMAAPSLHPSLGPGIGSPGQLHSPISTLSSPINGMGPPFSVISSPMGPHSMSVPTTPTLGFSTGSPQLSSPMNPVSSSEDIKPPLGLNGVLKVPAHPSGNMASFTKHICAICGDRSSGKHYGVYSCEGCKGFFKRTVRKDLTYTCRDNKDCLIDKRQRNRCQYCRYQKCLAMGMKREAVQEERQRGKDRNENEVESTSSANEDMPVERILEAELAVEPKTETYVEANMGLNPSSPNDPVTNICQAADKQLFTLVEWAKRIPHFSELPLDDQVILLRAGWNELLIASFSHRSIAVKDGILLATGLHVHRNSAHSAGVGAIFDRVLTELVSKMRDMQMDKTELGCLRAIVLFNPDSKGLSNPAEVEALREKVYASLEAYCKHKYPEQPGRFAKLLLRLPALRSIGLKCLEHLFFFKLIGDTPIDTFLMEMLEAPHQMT
# Luciferin 4-monooxygenase (Photinus pyralis), sequence (P08659 whole entry, looked up): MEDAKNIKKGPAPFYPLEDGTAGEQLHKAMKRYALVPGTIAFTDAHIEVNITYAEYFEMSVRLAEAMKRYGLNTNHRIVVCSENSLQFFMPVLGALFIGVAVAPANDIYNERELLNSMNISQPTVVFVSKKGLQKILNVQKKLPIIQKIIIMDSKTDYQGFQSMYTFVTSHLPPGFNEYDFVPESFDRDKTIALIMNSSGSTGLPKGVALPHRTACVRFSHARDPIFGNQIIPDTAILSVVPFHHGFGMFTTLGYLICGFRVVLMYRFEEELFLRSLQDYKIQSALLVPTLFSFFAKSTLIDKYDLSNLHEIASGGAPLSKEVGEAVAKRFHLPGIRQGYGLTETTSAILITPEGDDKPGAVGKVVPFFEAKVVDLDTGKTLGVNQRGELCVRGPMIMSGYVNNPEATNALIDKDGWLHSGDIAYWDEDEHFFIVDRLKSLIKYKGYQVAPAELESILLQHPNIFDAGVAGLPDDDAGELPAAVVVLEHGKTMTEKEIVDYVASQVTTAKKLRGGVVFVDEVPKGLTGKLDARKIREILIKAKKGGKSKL
smiles,measurement,setting,value
O=C(OCCOCCOC(=O)c1ccccc1)c1ccccc1,outcome,[1],inactive
same,outcome,[2],inactive
same,outcome,[3],inactive
same,outcome,[4],inactive
same,outcome,[5],inactive
same,Potency,[6],inactive
same,Potency,[7],inactive
same,Potency,[8],inactive
same,outcome,[9],inactive
same,Potency,[10],inactive
same,outcome,[11],inactive
same,Potency,[12],inactive
same,Potency,[13],inactive
same,Potency,[14],inactive
same,Potency,[15],inactive
same,Potency,[16],inactive
same,Potency,[17],inactive
CN(C)CCCN,Potency,[18],inactive
same,outcome,[1],inactive
same,outcome,[2],inactive
same,outcome,[3],inactive
same,outcome,[4],inactive
same,outcome,[5],inactive
same,Potency,[6],inactive
same,Potency,[7],inactive
same,Potency,[8],inactive
same,outcome,[9],inactive
same,Potency,[19],inactive
same,Potency,[10],inactive
same,outcome,[11],inactive
same,Potency,[14],inactive
same,Potency,[15],inactive
same,Potency,[17],inactive
NNc1nncc2ccccc12,outcome,[1],inactive
same,outcome,[2],inactive
same,outcome,[3],inactive
same,outcome,[4],inactive
same,outcome,[5],inactive
same,Potency,[6],inactive
same,Potency,[7],inactive
same,Potency,[8],inactive
same,activation,[9],-4.28% [at 15.8 µM]
same,"activity change, negative = cytotoxicity",[10],-0.524% [at 15.8 µM]
same,outcome,[11],inactive
same,Potency,[12],inactive
same,Potency,[13],770 nM (active) and 5.17 µM (active)
same,outcome,[20],inactive
same,"viability change, negative = cytotoxic",[14],6.05% [at 19 µM]
same,Potency,[17],inactive
Oc1cccc2ccccc12,Potency,[18],inactive
same,outcome,[1],inactive
same,outcome,[2],inactive
same,outcome,[3],inactive
same,outcome,[4],inactive
same,outcome,[5],inactive
same,Potency,[6],inactive
same,Potency,[7],inactive
same,Potency,[8],inactive
same,outcome,[9],inactive
same,Potency,[10],inactive
same,outcome,[11],inactive
same,Potency,[14],inactive
same,Potency,[16],inactive
same,Potency,[17],inactive
CC1=C(C)S(=O)(=O)CCS1(=O)=O,Potency,[18],inactive
same,outcome,[1],inactive
same,outcome,[2],inactive
same,outcome,[3],inactive
same,outcome,[4],inactive
same,outcome,[5],inactive
same,Potency,[6],inactive
same,Potency,[7],54.5 µM (active)
same,Potency,[8],inactive
same,outcome,[9],inactive
same,Potency,[19],inactive
same,Potency,[10],inactive
same,outcome,[11],inactive
same,Potency,[14],inactive
same,Potency,[15],inactive
same,Potency,[17],inactive
CCc1cccc(C)c1N,Potency,[18],inactive
same,outcome,[1],inactive
same,outcome,[2],inactive
same,outcome,[3],inactive
same,outcome,[4],inactive
same,outcome,[5],inactive
same,Potency,[6],inactive
same,Potency,[7],inactive
same,Potency,[8],inactive
same,outcome,[9],inactive
same,Potency,[10],inactive
same,outcome,[11],inactive
same,Potency,[12],inactive
same,Potency,[13],inactive
same,Potency,[14],inactive
same,Potency,[15],inactive
same,Potency,[16],inactive
same,Potency,[17],inactive
O=C(O)CCCC[C@@H]1SC[C@@H]2NC(=O)N[C@@H]21,outcome,[1],inactive
same,outcome,[2],inactive
same,outcome,[3],inactive
same,outcome,[4],inactive
same,outcome,[5],inactive
same,Potency,[6],inactive
same,Potency,[7],inactive
same,Potency,[8],inactive
same,outcome,[9],inactive
same,Potency,[19],inactive
same,Potency,[10],inactive
same,outcome,[11],inactive
same,Potency,[12],inactive
same,Potency,[13],inactive
same,Potency,[14],inactive
same,Potency,[15],inactive
same,Potency,[16],inactive
same,Potency,[17],inactive
C[C@H]1C[C@@H]2[C@H]([C@@H](O)C[C@@]3(C)[C@H]2CC[C@]3(O)C(=O)CO)[C@@]2(C)C=CC(=O)C=C12,Potency,[18],inactive
same,outcome,[1],inactive
same,outcome,[2],inactive
same,outcome,[3],inactive
same,outcome,[4],inactive
same,outcome,[5],inactive
same,Potency,[6],inactive
same,Potency,[7],inactive
same,Potency,[8],inactive
same,outcome,[9],inactive
same,Potency,[19],inactive
same,Potency,[10],inactive
same,outcome,[11],inactive
same,Potency,[12],inactive
same,Potency,[13],inactive
same,Potency,[14],inactive
same,Potency,[15],inactive
same,Potency,[16],inactive
same,Potency,[17],inactive
